The text below walks through data of paper PMC12864922, “TDP-43 directly inhibits mRNA accumulation in neurites through modulation of mRNA stability”.

Numbering of substitutions follows the chain as printed. Whole data set: some 9,900 sequences, median “r (bound/input frequency ratio)” near 0.7, cut for the highest 2% near 6.5. This excerpt belongs to a sample that is enriched for the highest values.

The labels stand for the following.
B1: ENSMUSG00000004113.301|Cacna1b (ssRNA)
RNA: GGGAGUUCUACAGUCCGACGAUCGCUUCGAUAUCCGCAUGCUAAGGCACUCCUUGGUGUGGUCUCUCUGUUUUGAAACUUCUGAUGACUUCUUGGUGGCUUGUUGUCUUCUACCCCAUGUUUCUCACAGGAUCUGUGUGUGUGUGUGUGUGUGUGUGUGUGUGUGUGUGUGUGUGUGUUAGCAUGUGUGUAUUAGCGUGUGUGAGUGUGUGAGCAUGCACGAGUCAUAGGAGAUGCAGGUGUAUGUGUGUGGUGUGCAUAUGUGUAUGUGUGUGUGUGUGUGUGUGUGUGUAGGUGUGUUCAGCUCUUGCGGUCGCACUAGUGUGGAAUUCUCGGGUGUCAAGG
B2: ENSMUSG00000090935.77|Synj2bp|54:58 (ssRNA)
RNA: GGGAGUUCUACAGUCCGACGAUCGCUUCGAUAUCCGCAUGCUACUUUGUCAGCAUAGGCAGGAGUCCUUUAGGAUUUCUGCCUAUCAGUAAAAGAACAUACUAACCCAAGUUCUACCUUCAGUGGAUUAAAGUUUCAUUAAGUGAAAAUGGAAAGAAAGUAGAAUUACUUGGUAAGAGGCCAAAUGAGGAUACAGAGGCUGAAGAAGAUUGAAAGGAGCUAGUGUAAACAAACAAACAAACAAACAAACAAAAAACCAAACCCCAAAACAAAAACAAAAACAAAACAAAAUUGGAGAAAGCAGCUCUUGCGGUCGCACUAGUGUGGAAUUCUCGGGUGUCAAGG
B3: ENSMUSG00000090935.14|Synj2bp|150:154 (ssRNA)
RNA: GGGAGUUCUACAGUCCGACGAUCGCUUCGAUAUCCGCAUGCUAGAGAGCAGUCAGAUAUGAACGGACGGGUGGAUUAUUUAGUCACGGAGGAAGAGAUCAACCUGACGAGAGGACCUUCGGGUAAAUGGCCAAGAUCUGAAGAACCUGCUGCACCAAGAUGCUGUAGACCUCUUCCGUAAUGCGGGAUGUGCACACACCCUGAGAGUACAGCACAGGUUACCAGUGCAGAAUGGACCUAUAGUACAUCGAGGUGAAGGAGAGCCAAGUGGAGUUCCUGUAGCUAUGGUGCUGCUACCAGUGUUCUCUUGCGGUCGCACUAGUGUGGAAUUCUCGGGUGUCAAGG
B4: ENSMUSG00000090935.23|Synj2bp (ssRNA)
RNA: GGGAGUUCUACAGUCCGACGAUCGCUUCGAUAUCCGCAUGCUAUCAACCUGACGAGAGGACCUUCGGGUAAAUGGCCAAGAUCUGAAGAACCUGCUGCACCAAGAUGCUGUAGACCUCUUCCGUAAUGCGGGAUGUGCUGUGUCCCUGAGAGUACAGCACAGGUUACCAGUGCAGAAUGGACCUAUAGUACAUCGAGGUGAAGGAGAGCCAAGUGGAGUUCCUGUAGCUAUGGUGCUGCUACCAGUGUUUGCCCUCACCAUGGUAGCAGUUUGGGCCUUCGUGAGAUACCGAAAGCAGCUUUGCUCUUGCGGUCGCACUAGUGUGGAAUUCUCGGGUGUCAAGG
B5: ENSMUSG00000031028.306|Tub|133:137 (ssRNA)
RNA: GGGAGUUCUACAGUCCGACGAUCGCUUCGAUAUCCGCAUGCUAAUUGCCAUCAGAGAACCCUCAGCGAGGUAGCCUUUGUUUACAGUCUAGUUUCUAGAGGGCAGUAGGACUUCCAUGCUGGGGCUGGCCUAUCUCCUGAUGAAAGAUUACAGUGCCAUCUCCUUCCCAUAGUUCACACACUGCCCUCCCUCCCUGACUUUAUAGGGAGAAAUCUCCUGACAUUAGAGGUGAUAGAAACCAGAGCUUUAGUCUAGUCAGGCUGUUUCUCUGGGUUGACAAGUUUAAGGUUGAACAGGCUGAUUCUCUUGCGGUCGCACUAGUGUGGAAUUCUCGGGUGUCAAGG
B6: ENSMUSG00000004113.120|Cacna1b (ssRNA)
RNA: GGGAGUUCUACAGUCCGACGAUCGCUUCGAUAUCCGCAUGCUAGGGACUUUCUGAGCCUCGUGGAGAGUGUGGUUUGUCCAAAUGUGUGGCAUGGGAGAUAGGGUACCCCUGAAAGCAAGGAAAGGAGCCCAGCUGUGGCCUGGUAGCACCUGCCGGCACCAGUGAUCUCACGUCUCUUGUGGUCUUGGAGUCAAAUAGCACAUGUAUGUAGAGAUGCGCUCAAGGGCCUGCCUUUCACCUACACUGUCACCAUAACAGGGACCAAAUCUGGAGGAUGUCCUUGCUGUUGAUUCUGGUUUUCACUCUUGCGGUCGCACUAGUGUGGAAUUCUCGGGUGUCAAGG
B7: ENSMUSG00000061578.1213|Ksr2|85:89 (ssRNA)
RNA: GGGAGUUCUACAGUCCGACGAUCGCUUCGAUAUCCGCAUGCUAUCUCACACCCCUGUCCCCGUCCCCUCCACCCCCCGGCAGCAUGCUUCACUCUAUGAAUGAGCCGCUGGGAUAUUGACAUGGAGAACACAUGAUGGAAAAAGCCUCCACACCCAACAUAACUCUCCAGAGAGAUAUUGAAAGUGAUGGGCAGAGAGUCUGACAAUGACCCAGGGGUCAUUGUGAGUCCUAGGCUGAAUCUGUAAUGGGGUCCAAAGUGCAGGAGAGACUGCAUUCACCUUGUUGGUGGGGUGGGGCUUCUUCUCUUGCGGUCGCACUAGUGUGGAAUUCUCGGGUGUCAAGG
B8: ENSMUSG00000061578.1433|Ksr2 (ssRNA)
RNA: GGGAGUUCUACAGUCCGACGAUCGCUUCGAUAUCCGCAUGCUACUCACUCAUUGCCAACAUGUUGCUGGGAAAGAAUAUUUGAUUUAGAUGCCAAUCAGGAAGGCAAGUAGGAUGGAUGGAUGAGUGAGUGGAUAGGUAGGUAUAUAAAUGGAUGGAUGGGUGAUGGAUGGGUAAAUGAAUGGAUAGGUAUGUGAAUGAAUGGAUGAUGGAUGAAUGGAUGGGUAGGUGGGUAGAUAGGUAUAUGAAUGAAUGGAUGAAUGGAUGGGUGAAUGGAUGGAUAGGUAUGUGAAUAAAUGGAUGGACUCUUGCGGUCGCACUAGUGUGGAAUUCUCGGGUGUCAAGG
B9: ENSMUSG00000061578.1430|Ksr2 (ssRNA)
RNA: GGGAGUUCUACAGUCCGACGAUCGCUUCGAUAUCCGCAUGCUAGUCUUGCUCUCUGUCUCUCUCACUCAUUGCCAACAUGUUGCUGGGAAAGAAUAUUUGAUUUAGAUGCCAAUCAGGAAGGCAAGUAGGAUGGAUGGAUGAGUGAGUGGAUAGGUAGGUAUAUAAAUGGAUGGAUGGGUGAUGGAUGGGUAAAUGAAUGGAUAGGUAUGUGAAUGAAUGGAUGAUGGAUGAAUGGAUGGGUAGGUGGGUAGAUAGGUAUAUGAAUGAAUGGAUGAAUGGAUGGGUGAAUGGAUGGAUAGGUACUCUUGCGGUCGCACUAGUGUGGAAUUCUCGGGUGUCAAGG
B10: ENSMUSG00000061578.1430|Ksr2|163:167 (ssRNA)
RNA: B9 RNA with G206C, U207A, A208U, U209A, G210C
B11: ENSMUSG00000061578.1432|Ksr2 (ssRNA)
RNA: GGGAGUUCUACAGUCCGACGAUCGCUUCGAUAUCCGCAUGCUAGUCUCUCUCACUCAUUGCCAACAUGUUGCUGGGAAAGAAUAUUUGAUUUAGAUGCCAAUCAGGAAGGCAAGUAGGAUGGAUGGAUGAGUGAGUGGAUAGGUAGGUAUAUAAAUGGAUGGAUGGGUGAUGGAUGGGUAAAUGAAUGGAUAGGUAUGUGAAUGAAUGGAUGAUGGAUGAAUGGAUGGGUAGGUGGGUAGAUAGGUAUAUGAAUGAAUGGAUGAAUGGAUGGGUGAAUGGAUGGAUAGGUAUGUGAAUAAAUGCUCUUGCGGUCGCACUAGUGUGGAAUUCUCGGGUGUCAAGG
B12: ENSMUSG00000061578.1434|Ksr2|139:143;234:238 (ssRNA)
RNA: GGGAGUUCUACAGUCCGACGAUCGCUUCGAUAUCCGCAUGCUACAUUGCCAACAUGUUGCUGGGAAAGAAUAUUUGAUUUAGAUGCCAAUCAGGAAGGCAAGUAGGAUGGAUGGAUGAGUGAGUGGAUAGGUAGGUAUAUAAAUGGAUGGAUGGGUGAUGGAUGGGUAAAUGAAUGGAUAGCAUACUGAAUGAAUGGAUGAUGGAUGAAUGGAUGGGUAGGUGGGUAGAUAGGUAUAUGAAUGAAUGGAUGAAUGGAUGGGUGAAUGGAUGGAUAGCAUACUGAAUAAAUGGAUGGAUGGAUGCUCUUGCGGUCGCACUAGUGUGGAAUUCUCGGGUGUCAAGG
B13: ENSMUSG00000061578.1432|Ksr2|151:155;246:250 (ssRNA)
RNA: B11 RNA with G194C, U195A, A196U, U197A, G198C, G289C, U290A, A291U, U292A, G293C
B14: ENSMUSG00000061578.1431|Ksr2|157:161;252:256 (ssRNA)
RNA: GGGAGUUCUACAGUCCGACGAUCGCUUCGAUAUCCGCAUGCUACUCUCUGUCUCUCUCACUCAUUGCCAACAUGUUGCUGGGAAAGAAUAUUUGAUUUAGAUGCCAAUCAGGAAGGCAAGUAGGAUGGAUGGAUGAGUGAGUGGAUAGGUAGGUAUAUAAAUGGAUGGAUGGGUGAUGGAUGGGUAAAUGAAUGGAUAGCAUACUGAAUGAAUGGAUGAUGGAUGAAUGGAUGGGUAGGUGGGUAGAUAGGUAUAUGAAUGAAUGGAUGAAUGGAUGGGUGAAUGGAUGGAUAGCAUACUGAACUCUUGCGGUCGCACUAGUGUGGAAUUCUCGGGUGUCAAGG
B15: ENSMUSG00000061578.1429|Ksr2 (ssRNA)
RNA: GGGAGUUCUACAGUCCGACGAUCGCUUCGAUAUCCGCAUGCUAAGAUCUGUCUUGCUCUCUGUCUCUCUCACUCAUUGCCAACAUGUUGCUGGGAAAGAAUAUUUGAUUUAGAUGCCAAUCAGGAAGGCAAGUAGGAUGGAUGGAUGAGUGAGUGGAUAGGUAGGUAUAUAAAUGGAUGGAUGGGUGAUGGAUGGGUAAAUGAAUGGAUAGGUAUGUGAAUGAAUGGAUGAUGGAUGAAUGGAUGGGUAGGUGGGUAGAUAGGUAUAUGAAUGAAUGGAUGAAUGGAUGGGUGAAUGGAUGGACUCUUGCGGUCGCACUAGUGUGGAAUUCUCGGGUGUCAAGG
B16: ENSMUSG00000061578.1433|Ksr2|145:149;240:244 (ssRNA)
RNA: B8 RNA with G188C, U189A, A190U, U191A, G192C, G283C, U284A, A285U, U286A, G287C

TDP-43, sequence (Q13148 whole entry): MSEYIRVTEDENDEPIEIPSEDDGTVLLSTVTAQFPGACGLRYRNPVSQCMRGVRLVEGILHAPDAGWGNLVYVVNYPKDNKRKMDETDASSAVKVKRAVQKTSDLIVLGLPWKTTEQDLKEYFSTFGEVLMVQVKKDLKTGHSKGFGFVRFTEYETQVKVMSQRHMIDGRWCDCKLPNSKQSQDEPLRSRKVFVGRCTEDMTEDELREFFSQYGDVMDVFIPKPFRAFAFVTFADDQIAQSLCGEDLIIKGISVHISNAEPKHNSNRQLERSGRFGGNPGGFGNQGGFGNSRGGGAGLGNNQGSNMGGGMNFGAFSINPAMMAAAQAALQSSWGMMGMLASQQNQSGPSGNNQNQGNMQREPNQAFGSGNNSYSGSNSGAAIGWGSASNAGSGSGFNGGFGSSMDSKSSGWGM

For the experiment, the target named is TDP-43 (Homo sapiens, UniProt Q13148 1-414). The experiment in a line: RNA Bind-n-Seq with designed 260-mer pool; 25 mM Tris-HCl, 150 mM KCl, 3 mM MgCl2, BSA (printed 500 mg/mL), 20 units/mL SUPERase IN; pH not stated; 500 nM RNA pool, 1 h, 4 C; TDP-43 5, 50, 500 nM; high values mean tight binding. The conditions noted are these: protein: recombinant; tags: SBP (GST cleaved off with PreScission; pGEX-GST-SBP). The essentials:
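Duplicate measurements used two independent batches of recombinant SBP-tagged TDP-43, which was captured on streptavidin beads at 5, 50 or 500 nM. The beads were incubated with 500 nM of an in vitro-transcribed 260-nt 3′ UTR oligo pool for 1 h at 4 °C in 25 mM Tris-HCl, 150 mM KCl, 3 mM MgCl2, BSA and SUPERase IN. After washing, biotin elution, reverse transcription, PCR amplification and sequencing, binding was expressed as R: each oligo's normalized read abundance in the bound sample over its abundance in input.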
Turning to B1, the binding signal is 5.79 R (bound/input frequency ratio). In the case of B2, the binding signal is 0.449 R (bound/input frequency ratio). The figure for B3 is 2.14 R (bound/input frequency ratio); for B4 it is 1.15 R (bound/input frequency ratio). Regarding B5, the binding signal was 0.368 R (bound/input frequency ratio).

On to B6, for which the binding signal is 1.21 R (bound/input frequency ratio).

As for B7, the binding signal was 0.376 R (bound/input frequency ratio).

In the case of B8, the binding signal is 6.35 R (bound/input frequency ratio). Regarding B9, the binding signal is 6.58 R (bound/input frequency ratio). For B10, the binding signal is 5.26 R (bound/input frequency ratio).

On to B11, for which the binding signal is 6.18 R (bound/input frequency ratio). Turning to B12, the binding signal is 3.79 R (bound/input frequency ratio). The figure for B13 is 5.51 R (bound/input frequency ratio). For B14, the binding signal was 7.04 R (bound/input frequency ratio). In the case of B15, the binding signal is 4.48 R (bound/input frequency ratio).

As to B16, the binding signal is 7.14 R (bound/input frequency ratio).
